Screening results from PubChem.
MARV entry inh: inhibitors of Marburg virus binding or cell entry | Marburg virus pseudotyped entry inhibition, cell reporter | Potency, µM (top dose mostly 37.8 µM), actives largely listed as inhibitors | 300,000 tested, 1.8% active; calls by dose curve; tested in HEK293 cells
LASV entry inh: blocks Lassa virus binding to or entry into cells | Lassa virus pseudotype entry inhibition, cell reporter | Potency, µM (titrated, usually from 37.9 µM), hits mostly inhibitors | 300,000 tested, 1.2% active; calls by dose curve; tested in HEK293 cells; further: nearly all actives have a fitted effect of over 50% in size
FMDV inh: antivirals against foot and mouth disease virus. FMDV antiviral cell-based qHTS. Potency, µM (series often up to 57.9 µM), most hits filed as inhibitors. 410,000 tested, 1.2% active. AID 1159524; calls by dose curve; tested in HEK293T cells; further: read-out not given here; nearly all actives have a fitted effect of over 45% in size
HCMV antiviral: human cytomegalovirus inhibition; activity change, negative = inhibition, % at 57.5 µM; AID 1259415; HFF cells, HCMV-luciferase reporter, 72 h; active compounds read low; 410,000 tested, 4.5% active; in the data active means activity change below about -60%; inconclusive means no clear call, values can overlap the other calls; inactive means above about -39%
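Cell-based, HFFs, 1000 cells/well, 16 h 37C; cpds in DMSO + HCMV-luc, MOI 1 PFU/cell; 72 h 37C; OneGlo luminescence after 5 min RT; norm. to buffer vs Salinomycin 10uM.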
Of the large screens only hits and unclear results are named; the others gave an inactive call; ! = a repeat was not active. Only some compounds are listed: those with a hit (about 6.2% of all), similar ones and a draw of the others.

CCOC(=O)C1=CCN(S(=O)(=O)c2ccccc2Br)C1c1ccc(Cl)cc1 (stereo not given)	none (no result: MARV entry inh, LASV entry inh, FMDV inh)
COC(=O)/C=C/C(=O)Nc1cccc(C(F)(F)F)c1	MARV entry inh inconclusive, HCMV antiviral -74
Cc1cccc(CCNC(=O)C2CCCN(c3ncnc4c3nc3n4CCCCC3)C2)c1 (stereo not given)	MARV entry inh inconclusive, LASV entry inh inconclusive, HCMV antiviral inconclusive
COCCOC(=O)Cn1nnc2sc(-c3ccccc3)cc2c1=O	none
Cc1cc(C)nc(/N=C(\N)Nc2ccc(OCc3ccccc3)cc2)n1	MARV entry inh inconclusive, LASV entry inh inconclusive, FMDV inh 28µM, HCMV antiviral -75
O=C(CN1CCC(n2nnc3cc(F)ccc32)CC1)Nc1ccccc1N1CCOCC1	MARV entry inh 13µM!, FMDV inh inconclusive, HCMV antiviral inconclusive
O=C(O)c1ccc(CN2CCCCC2)o1	HCMV antiviral -68 (no result: FMDV inh)
COc1ccc(-c2nc(NC(=O)C3CC(=O)N(c4ccc5c(c4)OCCO5)C3)sc2C)cc1 (stereo not given)	MARV entry inh inconclusive, LASV entry inh inconclusive, FMDV inh inconclusive, HCMV antiviral -96
CN(c1ccccc1)S(=O)(=O)c1cccc(C(=O)N2CCN(c3ccccn3)CC2)c1	LASV entry inh inconclusive, FMDV inh 39.8µM
N#C/C(=C/c1ccc(N2CCCCCC2)o1)c1ccc(Cl)cc1	MARV entry inh inconclusive, FMDV inh 25µM (no result: HCMV antiviral)
Cc1cc(C2=NNC(=NC3CC3)SC2)c(C)n1-c1c(C)n(C)n(-c2ccccc2)c1=O	none
C[C@@H]1C=CCCO[C@]12C(=O)N(Cc1ccc(F)cc1)c1cccc(Br)c12	none (no result: LASV entry inh, FMDV inh, HCMV antiviral)
Cc1ccc(C)c(Cn2c3ccccc3c3cnn(CC(=O)NCCCN4CCCCC4)c(=O)c32)c1	HCMV antiviral -79.2 (no result: MARV entry inh, LASV entry inh)
CC1CCN(C(=O)c2ccc(S(=O)(=O)Cc3ccccc3F)c([N+](=O)[O-])c2)CC1	MARV entry inh inconclusive, LASV entry inh inconclusive, FMDV inh 20µM, HCMV antiviral -76
CC(=O)Nc1cc(C(=O)NCc2ccc(C)cc2)ccc1S(=O)(=O)c1ccc(Cl)cc1	none (no result: MARV entry inh)
C[C@@H]1CN([C@@H](C)CO)C(=O)CCCn2cc(nn2)CO[C@H]1CN(C)C(=O)Nc1ccccc1F	none (no result: MARV entry inh, LASV entry inh, FMDV inh)
CC1CCC(NC(=O)C2(C)CCC(=O)N2Cc2cccnc2)CC1 (stereo not given)	none (no result: MARV entry inh, LASV entry inh)
Cc1ccc([N+](=O)[O-])cc1-c1ccc(/C=N/NC(=O)c2cc3c(ccc4ccccc43)o2)o1	none
CCN(CC)CC(=O)Nc1ccc(-c2nc3cc(NC(=O)CN(CC)CC)ccc3o2)cc1	MARV entry inh 0.71µM
C[n+]1cc2c3c(ccc2c2ccc4cc5c(cc4c21)OCO5)OCO3	MARV entry inh 0.89µM, FMDV inh 25µM, HCMV antiviral -98 (no result: LASV entry inh)
O=C(NCc1ccc2c(c1)OCO2)c1ccccc1Cl	none
CC1(C(=O)NCc2cccs2)CCN1C(=O)Cc1ccc(Cl)cc1Cl (stereo not given)	none (no result: MARV entry inh, LASV entry inh)
CCN(CC)S(=O)(=O)c1ccc(C(=O)Nc2ccc(Cc3ccncc3)cc2)cc1	MARV entry inh inconclusive, LASV entry inh inconclusive, FMDV inh inconclusive, HCMV antiviral -87
Cc1cccc(CNC(=O)c2c3n(c(C)cc2=O)-c2ccccc2SC(c2sccc2C)C3)n1 (stereo not given)	none (no result: MARV entry inh, LASV entry inh, HCMV antiviral)
CN(C)CCNC(=O)c1sc2nc(-c3ccccc3)cc(C(F)(F)F)c2c1N	MARV entry inh 5µM, LASV entry inh inconclusive
CN(Cc1ccc(F)cc1)C(=O)C(Cc1ccccc1)NC(=O)c1ccccc1 (stereo not given)	MARV entry inh inconclusive
O=C1/C(=C\c2cccnc2)CCc2ccccc21	HCMV antiviral inconclusive
Cc1cccc(CSc2cccc3cccnc23)c1	MARV entry inh inconclusive, HCMV antiviral -108
COC(=O)c1ccc(C(=O)OC)c(NC(=O)c2c(-c3ccccc3)c(-c3ccccc3)nn(C)c2=O)c1	none
Oc1cc(-c2cccnc2)cc2cccnc12	HCMV antiviral -93.9 (no result: MARV entry inh, LASV entry inh)
COCC1CN(CCc2ccc(F)cc2)S(=O)(=O)c2c(OCCN3C(=O)[C@@H]4[C@H](C3=O)[C@@H]3C=C[C@H]4C3)cccc2O1 (stereo not given in full)	none (no result: MARV entry inh, LASV entry inh, FMDV inh)
CCN(CC(=O)Nc1ccc(OC)cc1)CC(=O)Nc1ccc(Cl)cc1F	none
Cc1ccc(C(=O)O/N=C/c2ccc(N(C)C)cc2)cc1	HCMV antiviral inconclusive
Cc1nc2c(C(=O)NCCCN(CC(C)C)CC(C)C)cnn2c(C)c1Cc1c(F)cccc1Cl	HCMV antiviral inconclusive (no result: MARV entry inh)
CN(C)S(=O)(=O)c1cccc(NC(=O)CCNC(=O)Nc2ccccc2)c1	none (no result: MARV entry inh, LASV entry inh)
CC(=O)c1cn(C(=O)c2ccc(Cl)cc2)c2ccccc12	HCMV antiviral -67
COc1ccc(S(=O)(=O)N2CCN(C(=O)c3cc(-c4ccc(Br)cc4)n[nH]3)CC2)cc1OC	MARV entry inh inconclusive, LASV entry inh 10µM, FMDV inh inconclusive, HCMV antiviral -72!
Oc1ccc(-c2cccnc2)cc1CNC1CN2CCC1CC2 (stereo not given)	none (no result: MARV entry inh, LASV entry inh, HCMV antiviral)
CCS(=O)(=O)c1oc(-c2ccc(F)cc2)nc1S(=O)(=O)c1ccccc1	MARV entry inh inconclusive, LASV entry inh inconclusive, FMDV inh 18µM, HCMV antiviral -99
CCN(CC)c1ccc(/C=N/NC(=S)NCc2ccccc2)cc1	MARV entry inh inconclusive, LASV entry inh inconclusive
O=C(CNC(=O)c1ccccc1Br)N/N=C/c1cc(Br)ccc1O	none (no result: MARV entry inh, LASV entry inh)
Fc1ccc(CSc2ccc3nnc(-c4cccnc4)n3n2)cc1	LASV entry inh 13µM, FMDV inh inconclusive
COC(=O)CCCn1cc(CN2CC(N3CCCCC3)CS2(=O)=O)nn1 (stereo not given)	none (no result: MARV entry inh, LASV entry inh)
COc1ccc(C(=O)C=CNNC(=O)c2ccc(Cl)cc2)cc1	MARV entry inh inconclusive, LASV entry inh 5.62µM
O=C(Nc1ccccc1Cc1ccccc1)c1ccccc1NS(=O)(=O)c1ccc(Cl)s1	MARV entry inh inconclusive, LASV entry inh inconclusive, FMDV inh inconclusive, HCMV antiviral -104
Cc1sc(NC(=O)c2ccccc2)c(C(c2ccc(Cl)cc2)N2CCN(CCO)CC2)c1C (stereo not given)	MARV entry inh inconclusive, LASV entry inh inconclusive
CC(c1ccc(Cl)cc1)N(CCN(C)C)c1ccccn1 (stereo not given)	none (no result: MARV entry inh, LASV entry inh, FMDV inh)
O=C(CSC1c2ccccc2-c2ccccc21)N/N=C/c1ccccc1O	MARV entry inh 8.2µM, LASV entry inh 12µM, FMDV inh inconclusive, HCMV antiviral -96
COc1ccc(COc2cc(-c3cccc(OC)c3)nc3ccc(N)cc23)cc1	MARV entry inh inconclusive, LASV entry inh inconclusive, HCMV antiviral -90
O=C(NCCc1ccccc1)c1ccc(S(=O)(=O)N2CCCCC2)cc1	none (no result: MARV entry inh, LASV entry inh)
CCOc1ccccc1CN(CCc1ccc2c(c1)OCO2)Cc1cc(OC)c(OC)cc1OC	MARV entry inh 10µM, LASV entry inh inconclusive
COc1ccc(-c2nc(SCC(=O)N3CCC(C)CC3)n[nH]2)cc1	LASV entry inh 3.16µM (no result: MARV entry inh)
O=[N+]([O-])c1ccc(O)c(/C=N/Nc2ccc(Cl)nn2)c1	MARV entry inh 0.13µM, LASV entry inh inconclusive, HCMV antiviral -101
CCc1nn2c(=O)cc(COC(=O)c3cccc(NC(=O)COc4ccccc4)c3)nc2s1	LASV entry inh inconclusive (no result: MARV entry inh)
c1ccc(CNc2ncnc3scc(-c4cccs4)c23)nc1	FMDV inh 16µM, HCMV antiviral -84 (no result: MARV entry inh, LASV entry inh)
Cc1ccccc1CN1CCN2C=C(C(=O)NCC3CC3)OC2=NC1=O	none (no result: MARV entry inh, LASV entry inh, FMDV inh)
